# Data: PubChem BioAssay
# Calls of active or inactive are those of the source.
# What was measured:
# Albumin (Bos taurus) = Albumin (Bos taurus) (UniProt P02769); assay: bovine serum albumin binders on microarray, profiling panel, artefact control for SMM control protein annotation, biochemical, small-molecule microarray, Alexa647 label, 635/667 nm fluorescence (AID 1118); settings: BSA-A647 binding, fluorescence 635 nm, higher = more signal;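 note: score merges 667 nm emission intensity and signal-to-noise per printed compound spot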
# Albumin (Bos taurus), sequence (P02769 whole entry, looked up): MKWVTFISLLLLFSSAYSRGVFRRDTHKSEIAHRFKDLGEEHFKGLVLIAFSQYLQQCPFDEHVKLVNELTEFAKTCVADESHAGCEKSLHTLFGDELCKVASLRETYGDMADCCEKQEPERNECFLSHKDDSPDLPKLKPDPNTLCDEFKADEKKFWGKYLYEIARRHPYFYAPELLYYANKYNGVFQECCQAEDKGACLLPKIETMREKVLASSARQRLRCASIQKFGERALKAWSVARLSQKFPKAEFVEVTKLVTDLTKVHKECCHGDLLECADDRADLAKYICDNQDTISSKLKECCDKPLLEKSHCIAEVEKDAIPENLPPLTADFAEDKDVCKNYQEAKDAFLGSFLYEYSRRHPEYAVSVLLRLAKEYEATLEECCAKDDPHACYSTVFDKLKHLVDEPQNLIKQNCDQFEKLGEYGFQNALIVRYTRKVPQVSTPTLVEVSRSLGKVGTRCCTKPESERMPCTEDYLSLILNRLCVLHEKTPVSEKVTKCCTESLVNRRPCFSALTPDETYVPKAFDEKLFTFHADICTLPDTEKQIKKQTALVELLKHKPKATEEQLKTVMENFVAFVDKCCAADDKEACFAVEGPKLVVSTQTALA
# [1] = small-molecule microarray binders of probe aXIP, primary screen, biochemical, NeuroSMM set, 635/667 nm fluorescence (AID 1119); settings: higher = more signal, called active from +8 up or from −8 down;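 note: probe is the protein aXip251-270 applied at 1 µg/mL to compound-printed slides; binding of probe to printed compounds measured as 667 nm fluorescence plus signal to noise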
# [2] = small-molecule binders of probe aNOTCH3, primary screen, biochemical, small-molecule microarray, 635/667 nm fluorescence (AID 1120); settings: higher = more signal;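 note: probe is a biotin-tagged antibody raised against NOTCH3 rather than NOTCH3 protein; score merges spot fluorescence near 667 nm with spot signal to noise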
# [3] = small-molecule binders of probe aNOTCH2, primary screen, biochemical, small-molecule microarray, 635/667 nm fluorescence (AID 1121); settings: higher = more signal;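 note: score merges feature fluorescence read at 667 nm with its signal to noise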
# [4] = biological target: Carbonic anhydrase 2 (Homo sapiens) (UniProt P00918); assay: CAII small-molecule binders, profiling panel, biochemical, small-molecule microarray, Alexa647-labelled CAII (AID 1122); settings: CAII-A647 binding fluorescence, higher = more signal
# [5] = COS7 lysate on small-molecule microarray, probe aHis, 635 nm (AID 1123); settings: COS7 cell lysate, fluorescence, higher = more signal;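 note: z-score combines 667nm fluorescence intensity with signal-to-noise per printed compound spot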
# [6] = compound binding in COS7 lysate, probe aLAP1, primary screen, cell lysate, small-molecule microarray (AID 1124); settings: probe aLAP1, fluorescence, higher = more signal;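 note: lysate comes from COS7 cells expressing LAP1 and is applied at 0.3 µg/mL; score merges spot fluorescence near 667 nm with signal-to-noise over triplicate slides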
# Sam68 (KHDRBS1) = assay: Sam68 small-molecule binders, primary screen, biochemical, small-molecule microarray, 635 nm fluorescence (AID 1125); settings: small-molecule microarray binding, higher = more signal;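 note: score merges 667 nm channel intensity with signal to noise over triplicate slides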
# [7] = system: Chordin-like protein 2 (CHRDL2); assay: CHRDL2 small-molecule binders, primary screen, biochemical, small-molecule microarray, 635 nm fluorescence (AID 1126); settings: small-molecule microarray binding, fluorescence 635 nm; higher = more signal;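 note: printed compound slides probed with Chrdl2 protein at 4 µg/mL for 1 h at 4 C; score merges 667 nm emission intensity with signal to noise over three replicate slides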
# [8] = biological target: Concanavalin-A (Canavalia ensiformis) (UniProt P02866); assay: ConA small-molecule binders, primary screen, artefact control for SMM control protein annotation, biochemical, small-molecule microarray, Alexa647 label, 635 nm (AID 1127); settings: ConA-A647 binding fluorescence, higher = more signal;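 note: z combines 667 nm emission intensity with signal-to-noise across three replicate slides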
# Concanavalin-A (Canavalia ensiformis), sequence (P02866 whole entry, looked up): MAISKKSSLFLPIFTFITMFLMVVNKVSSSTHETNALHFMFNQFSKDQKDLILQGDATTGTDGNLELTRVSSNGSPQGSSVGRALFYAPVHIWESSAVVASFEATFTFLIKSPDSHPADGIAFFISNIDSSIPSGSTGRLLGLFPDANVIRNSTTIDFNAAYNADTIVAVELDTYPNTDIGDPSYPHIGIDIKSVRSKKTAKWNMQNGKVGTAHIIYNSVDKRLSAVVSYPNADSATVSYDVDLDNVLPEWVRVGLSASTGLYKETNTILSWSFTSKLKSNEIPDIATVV
# [9] = anti-His antibody binders, primary screen, artefact control for SMM control protein annotation, biochemical, small-molecule microarray, 635 nm fluorescence (AID 1128); settings: anti-His Alexa647 antibody binding, higher = more signal;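 note: score merges feature fluorescence with signal-to-noise for each printed compound spot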
# [10] = system: Human papillomavirus type 1a E7 protein (residues 1-88); assay: HPV1a E7 small-molecule binders, primary screen, biochemical, small-molecule microarray, residues 1-88, 635 nm (AID 1129); settings: small-molecule microarray binding, fluorescence 635 nm; higher = more signal
# [11] = biological target: Focal adhesion kinase 1 (Homo sapiens) (UniProt Q05397); assay: small-molecule microarray binders of FAK, primary screen, biochemical, 635/667 nm fluorescence, BSA, DTT (AID 1130); settings: PTK2 binding, 635 nm fluorescence, higher = more signal;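 note: composite of spot emission at 667 nm and signal to noise over triplicate slides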
# Focal adhesion kinase 1 (Homo sapiens), sequence (Q05397 whole entry, looked up): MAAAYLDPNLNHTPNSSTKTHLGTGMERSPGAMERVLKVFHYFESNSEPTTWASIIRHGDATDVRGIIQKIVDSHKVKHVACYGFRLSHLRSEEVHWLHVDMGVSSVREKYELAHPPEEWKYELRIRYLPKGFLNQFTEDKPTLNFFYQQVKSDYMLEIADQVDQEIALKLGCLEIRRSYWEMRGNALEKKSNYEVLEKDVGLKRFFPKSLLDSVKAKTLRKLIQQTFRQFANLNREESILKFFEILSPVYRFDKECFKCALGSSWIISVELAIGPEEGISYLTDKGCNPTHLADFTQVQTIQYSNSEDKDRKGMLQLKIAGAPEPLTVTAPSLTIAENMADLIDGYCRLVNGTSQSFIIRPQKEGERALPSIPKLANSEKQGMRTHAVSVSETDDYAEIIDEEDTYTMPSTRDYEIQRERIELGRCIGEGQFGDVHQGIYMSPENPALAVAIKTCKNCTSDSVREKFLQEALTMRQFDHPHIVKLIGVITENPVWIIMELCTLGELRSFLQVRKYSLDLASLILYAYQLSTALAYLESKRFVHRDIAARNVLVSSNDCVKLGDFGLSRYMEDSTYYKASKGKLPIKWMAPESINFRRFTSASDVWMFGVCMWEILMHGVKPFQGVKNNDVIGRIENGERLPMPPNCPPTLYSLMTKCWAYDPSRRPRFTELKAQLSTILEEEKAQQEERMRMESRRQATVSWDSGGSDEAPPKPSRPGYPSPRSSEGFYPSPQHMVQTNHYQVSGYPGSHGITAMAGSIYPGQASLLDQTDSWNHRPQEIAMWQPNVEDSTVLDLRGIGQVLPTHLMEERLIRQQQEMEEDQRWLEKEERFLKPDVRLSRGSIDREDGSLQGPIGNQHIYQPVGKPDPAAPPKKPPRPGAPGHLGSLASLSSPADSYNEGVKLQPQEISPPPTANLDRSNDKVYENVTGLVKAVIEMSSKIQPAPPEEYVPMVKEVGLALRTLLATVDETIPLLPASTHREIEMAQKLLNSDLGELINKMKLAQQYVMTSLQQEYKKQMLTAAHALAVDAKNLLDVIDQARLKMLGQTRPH
# [12] = system: Fibrinogen (Alexa647-labelled); assay: fibrinogen binders on compound microarrays, profiling panel, artefact control for SMM control-protein annotation, biochemical, small-molecule microarray, 635/667 nm fluorescence (AID 1131); settings: fibrinogen-A647 binding fluorescence, higher = more signal;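 note: z-score merges 667 nm fluorescence with per-spot signal-to-noise over triplicate slides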
# [13] = biological target: Follistatin (Homo sapiens) (UniProt P19883); assay: follistatin binders on small-molecule microarrays, primary screen, biochemical, small-molecule microarray, 635/667 nm fluorescence (AID 1132); settings: FST binding, 635 nm fluorescence, higher = more signal
# Follistatin (Homo sapiens), sequence (P19883 whole entry, looked up): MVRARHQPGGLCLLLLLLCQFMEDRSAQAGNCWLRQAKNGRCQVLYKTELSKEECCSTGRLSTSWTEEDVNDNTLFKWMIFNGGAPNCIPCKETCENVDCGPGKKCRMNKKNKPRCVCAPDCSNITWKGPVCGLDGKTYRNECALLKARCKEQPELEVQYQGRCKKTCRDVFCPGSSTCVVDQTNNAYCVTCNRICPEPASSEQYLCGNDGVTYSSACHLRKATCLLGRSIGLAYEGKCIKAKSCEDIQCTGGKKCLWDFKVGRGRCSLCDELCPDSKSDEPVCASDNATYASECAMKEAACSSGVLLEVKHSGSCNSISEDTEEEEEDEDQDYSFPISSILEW
# [14] = biological target: Fibroblast growth factor 2 (Homo sapiens) (UniProt P09038); assay: FGF2 binders on small-molecule microarrays, primary screen, biochemical, small-molecule microarray, 635/667 nm fluorescence (AID 1133); settings: small-molecule microarray binding, FGF2, fluorescence 635/667; higher = more signal
# Fibroblast growth factor 2 (Homo sapiens), sequence (P09038 whole entry, looked up): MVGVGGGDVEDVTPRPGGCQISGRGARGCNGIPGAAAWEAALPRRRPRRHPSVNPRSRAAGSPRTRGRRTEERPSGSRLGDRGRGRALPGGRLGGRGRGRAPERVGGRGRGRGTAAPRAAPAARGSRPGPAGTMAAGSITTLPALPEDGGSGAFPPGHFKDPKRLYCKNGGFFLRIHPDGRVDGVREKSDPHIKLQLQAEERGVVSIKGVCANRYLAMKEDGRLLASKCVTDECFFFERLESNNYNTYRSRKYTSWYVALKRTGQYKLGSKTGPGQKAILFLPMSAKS
# [15] = mitochondrial membrane potential change in A549 cells, profiling panel, cell-based, JC-1 fluorescence, basal, 24 h, 100 nL (AID 1138); settings: higher = more signal;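 note: A549 lung adenocarcinoma cells under basal conditions with no added stimulus; test concentration not given here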
# Lefty1 = Lefty1 binders on small-molecule microarrays, primary screen, biochemical, small-molecule microarray, 635/667 nm fluorescence (AID 1139); settings: small-molecule microarray binding, fluorescence 635/667; higher = more signal
# [16] = system: wheat germ agglutinin (Triticum aestivum), Alexa647-labelled; assay: wheat germ agglutinin binders on compound microarrays, profiling panel, artefact control for SMM control-protein annotation, biochemical, small-molecule microarray, 635/667 nm fluorescence (AID 1140); settings: WGA-A647 binding, 635 nm fluorescence, higher = more signal;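 note: score merges 667 nm feature emission with signal to noise over triplicate slides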
# [17] = biological target: Luciferin 4-monooxygenase (Photinus pyralis) (UniProt P08659); assay: firefly luciferase enzyme inhibitors, primary screen, biochemical, luminescence, purified enzyme, 2006 set (AID 1141); settings: SteadyGlo luminescence, 30 min, higher = more signal, called active from +8 up or from −8 down;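 note: cell-free assay with purified firefly luciferase at 100 ng per well in PBS; test concentration not given here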
# Luciferin 4-monooxygenase (Photinus pyralis), sequence (P08659 whole entry, looked up): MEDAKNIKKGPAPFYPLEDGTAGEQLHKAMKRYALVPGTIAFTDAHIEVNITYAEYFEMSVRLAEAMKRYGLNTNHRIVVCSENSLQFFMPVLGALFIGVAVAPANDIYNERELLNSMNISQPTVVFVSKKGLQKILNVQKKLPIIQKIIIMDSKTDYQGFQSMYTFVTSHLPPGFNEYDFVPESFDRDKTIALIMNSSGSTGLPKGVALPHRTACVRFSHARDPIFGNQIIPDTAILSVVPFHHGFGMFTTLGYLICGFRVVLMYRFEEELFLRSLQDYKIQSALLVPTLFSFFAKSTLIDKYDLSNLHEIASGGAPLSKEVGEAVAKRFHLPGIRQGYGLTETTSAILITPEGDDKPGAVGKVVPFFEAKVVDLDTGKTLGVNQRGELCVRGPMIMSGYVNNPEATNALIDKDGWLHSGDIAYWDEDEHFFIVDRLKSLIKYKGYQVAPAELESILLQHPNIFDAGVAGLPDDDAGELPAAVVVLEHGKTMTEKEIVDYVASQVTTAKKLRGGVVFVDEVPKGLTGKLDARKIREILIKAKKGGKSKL
SMILES,composite z-score (Albumin (Bos taurus)),composite Z-score [1],composite z-score [2],composite z-score [3],composite z-score [4],composite z-score [5],composite z-score [6],composite z-score (Sam68 (KHDRBS1)),composite z-score [7],composite z-score [8],composite z-score [9],composite z-score [10],composite z-score [11],composite z-score [12],composite z-score [13],composite z-score [14],z-score [15],composite z-score (Lefty1),composite z-score [16],z-score [17]
COc1ccc(C(O)C2C=CC3C(=O)N(c4ccccc4)C(=O)C3N2Nc2ccc(C#N)cc2)c2ccccc12 (stereo not given),1.07,1.3 (inactive),0.0248,0.0847,0.734,2.48,0.537,1.28,-0.32,1.22,1.67,1.25,0.0632,0.979,0.944,-0.012,-0.616,0.392,1.04,-0.786 (inactive)
CO[C@H]1O[C@H](CO)[C@@H](OC(=O)Nc2ccc(Oc3ccccc3)cc2)[C@H](OC(=O)Nc2ccccc2-c2ccccc2)[C@@H]1OC(=O)Nc1ccccc1-c1ccccc1,0.814,-0.098 (inactive),0.182,0.247,0.482,2.31,1.09,1.32,-0.139,1.14,0.818,1.07,0.263,0.964,0.595,0.295,-0.426,0.841,0.773,-0.69 (inactive)
C[C@H]1C2=C3C(CC[C@H]4C(OCc5ccc(F)cc5C(F)(F)F)OC[C@](C)([C@@H]34)N(C(=O)OC(C)(C)C)C2)C(CO)C1CO (stereo not given in full),0.953,1.08 (inactive),0.266,0.0831,0.352,3.19,0.505,1.31,-1.44,0.862,0.0803,1.12,0.882,0.944,0.578,-1.89,1.31,-0.781,0.608,0.608 (inactive)
CCOC(=O)C[C@H]1[C@H](OC(=O)c2ccccc2-c2ccccc2)[C@@H](NC(=O)CC(C)C)c2cc(OCCCO)ccc2N1C(=O)c1ccc2ccccc2n1,0.641,0.675 (inactive),-0.0031,-0.13,0.431,0.578,0.452,0.569,0.224,0.629,-0.123,0.304,0.162,0.335,0.323,0.318,0.488,0.76,0.152,0.365 (inactive)
CC[C@H]1C2=C3C(CC[C@H]4C(OCc5ccc(F)cc5C(F)(F)F)OC[C@](C)([C@@H]34)N(C(=O)OC(C)(C)C)C2)C2COC(=O)OCC21 (stereo not given in full),0.911,0.572 (inactive),0.367,0.0755,0.578,2.62,0.494,1.32,-1.64,0.994,0.0812,1.17,1.55,0.979,0.432,-1.39,1.86,-0.233,0.688,-0.198 (inactive)
O=C(N1CCCCC1)[C@@]1(Cc2ccccc2)COC(c2ccc(OCCCO)cc2)=N1,0.874,0.986 (inactive),0.501,0.313,0.714,2.44,0.409,1.33,-0.729,0.892,1.85,1.2,0.195,0.96,0.475,1.3,1.22,-0.211,1.12,-0.117 (inactive)
